Assay outcomes (PubChem BioAssay)
ALOX12 inh = inhibitors of human 12S-lipoxygenase ALOX12; 1.1% of 580,000 active; AID 1671190; purified 12hLO, xylenol orange hydroperoxide absorbance; Potency, µM (top dose mostly 108 µM), for the others: at the highest dose activity change, negative = inhibition, usual class: inhibitors; note: % is set by controls: 0 for no effect and ±100 for the full control effect
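Hydroperoxide product was detected by ferrous iron/xylenol orange as the 573 to 405 nm absorbance ratio. Arachidonic acid at 40 uM (final) was turned over for 30 min at room temperature by 150 nM human 12hLO, pH 7.0 Hepes buffer, after 15 min compound preincubation.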
SW480 rerep = induces DNA re-replication in SW480 colon adenocarcinoma cells; SW480 DNA re-replication, Hoechst DNA content imaging, 48 h; Potency, µM (doses to about 46.1 µM), for inactives: top-dose re-replication activation, actives largely listed as activators; 1.8% of 340,000 active; note: % of control where 0% means no effect; nearly all actives have a fitted effect of over 55% in size
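Hoechst fluorescence of nuclei (405 nm excitation, 500-530 nm emission) measured by plate-scanning imager after 48 hr compound exposure at 37 C; re-replication scored as increased number of nuclei with elevated intensity.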
KB-V1 cytotox = KB-V1 MDR subline cytotoxicity. Potency, µM (titrated, usually from 46.1 µM), hits mostly cytotoxic. 3.4% of 400,000 active. KB-V1 MDR cells viability, CellTiter-Glo, 72 h. AID 1347076; note: % is set by controls: 0 for no effect and ±100 for the full control effect; nearly all actives have a fitted effect of over 60% in size
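Luminescent ATP read-out (CellTiter-Glo, 10 min) measures survival of drug-selected KB-V1 MDR cells after 72 h, 37 degrees C compound exposure. Medium: phenol-red-free DMEM, 10% FBS. Values from fitted concentration-response curves.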
MCF10A rereplic = inducers of DNA re-replication in MCF 10A breast cells. 2.9% of 350,000 active. MCF 10A DNA re-replication, Hoechst nuclear intensity, 48 h. Potency, µM (doses to about 46.1 µM), for the others: at the highest dose activity, positive = re-replication, usual class: activators; note: % of control where 0% means no effect; nearly all actives have a fitted effect of over 50% in size
PINK1 expr mod = modulators of PINK1 expression; PINK1 immunofluorescence, high-content cytometry, 24 h; 0.2% of 410,000 active; Potency, µM (doses to about 76.6 µM), inactives show top-dose activation (PINK1 increase), most hits filed as activators; active = well fitted activation curve with a large enough effect; inconclusive = small, poorly fitted or top-dose-only effect; cell line not stated here; note: % of control where 0% means no effect; nearly all actives have a fitted effect of over 65% in size
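Cells are seeded, rested 12 hours, then given compound at five concentrations or DMSO for 24 hours. After fixation, blocking and antibody staining, PINK1 amount and mitochondrial localization are scored; CCCP serves as control.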
KB-3-1 cytotox = kills parental KB-3-1 adenocarcinoma cells; KB-3-1 viability, CellTiter-Glo ATP luminescence, 72 h; Potency, µM (titrated, usually from 46.1 µM), actives largely listed as cytotoxic; 1.4% of 400,000 active; AID 1347075; note: % is set by controls: 0 for no effect and ±100 for the full control effect; nearly all actives have a fitted effect of over 60% in size
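72 h, 37 °C compound treatment of KB-3-1 parental cells; CellTiter-Glo added, 10 min, luminescence read. Data corrected against DMSO-only plates and normalized before curve fitting.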
Active calls of the source: *; i = inactive; ? = inconclusive; · = not tested or not shown; [ ] = remark or other dose. Hits are enriched below; roughly 5.8% of the tested compounds scored in any of these assays. Unless noted, calls come from the whole dose curve; as a rule, active = well fitted curve in the direction sought with a large enough effect; inconclusive = small, poorly fitted or top-dose-only effect, or another doubt; inactive = no such curve, though single readings can be large; an effect the other way counts as inactive or inconclusive. Potency is the fitted concentration of half-maximal effect.

SMILES | ALOX12 inh | SW480 rerep | KB-V1 cytotox | MCF10A rereplic | PINK1 expr mod | KB-3-1 cytotox
COCCCNC(=O)c1cc(Cc2ccccc2)sc1N | -27% | · | i | · | · | i
Cc1ccc(S(=O)(=O)N2CCCCC2CCNC(=O)C(=O)NC2CC2)cc1 (stereo unspecified) | -16% | 4% | 8.2µM* | 7% | 3% | i
CN(C)C(=O)C1(c2ccccc2)CCN(S(=O)(=O)c2ccccc2)CC1 | 160% | -7% | 21µM* | 0% | -4% | ?
O=C(O)CC(CNS(=O)(=O)c1ccc(I)cc1)c1ccccc1 (stereo unspecified) | 10% | · | · | · | · | ·
Cc1cc(/C=C(\C#N)C(=O)NCC2CCCO2)c(C)n1-c1ccc(Cl)cc1 (stereo unspecified) | 0% | -13% | 4.1µM* | 3% | -6%[38.3 µM] | i
O=C(COc1ccc([N+](=O)[O-])cc1)Nc1ccc2oc(-c3ccc(F)cc3)nc2c1 | 7.9µM* | · | · | · | · | ·
COCCN(CCOC)Cc1cc(=O)oc2cc(C)c(C)cc12 | 14µM* | · | i | · | 1% | i
CCCc1cc(N2CCCC(C(=O)Nc3cc(Cl)ccc3OC)C2)n2ncnc2n1 (stereo unspecified) | 14% | -10% | 13µM* | 17% | 1%[38.3 µM] | i
CC(=O)N1c2ccc(S(=O)(=O)N(C)CC(=O)NCCc3ccc(Cl)cc3)cc2CC1C (stereo unspecified) | 5% | · | · | · | · | ·
O=C1/C(=C\c2ccsc2)N2CCC1CC2 | 0% | -4% | i | -1% | 3% | i
CCCCCC1CCC(C2CCC(C(=O)O)CC2)CC1 (stereo unspecified) | 8% | · | · | · | · | ·
CCOC(=O)C(C)(C)N(Cc1ccc(C)cc1)S(=O)(=O)c1ccc(Cl)c([N+](=O)[O-])c1 | -1% | ? | i | 12µM* | -3% | i
CN(C)c1ccc(C(=O)OCC(=O)N2CCCC2)cc1 | 2% | -7% | i | -10% | 0% | i
COc1ccc(C(=O)/C=C/c2cn(CC(O)CN3CCOCC3)c3ccccc23)cc1 (stereo unspecified) | · | 15µM* | i | 15µM* | -1% | i
O=C(O)c1ccc(NC(=O)c2cc(-c3ccco3)nc3ccccc23)cc1 | 7.9µM* | · | · | · | · | ·
CN(c1ccccc1)S(=O)(=O)c1ccc(C(=O)Nc2nnc(C3CC3)o2)cc1 | 9% | 1% | i | -6% | 1% | i
COc1ccc(C)cc1NC(=O)c1ccc(CN2CCN(c3ccccc3)CC2)cc1 | -11% | 25% | 18µM* | ? | 2% | ?
O=C(O)c1ccccc1C=NNc1ccc([N+](=O)[O-])cn1 | -2% | -3% | i | -23% | -1% | i
c1cn(CCCNCc2ccc(-n3ccnc3)cc2)cn1 | 38% | · | · | · | · | ·
O=C(/C=C/c1ccccc1Cl)c1cccnc1 | -12% | ? | ? | 5.8µM* | 6% | i
CCc1cccc(CC)c1NC(=S)NC(C)c1ccccc1 (stereo unspecified) | 40µM* | -3% | ? | 4% | 2% | i
CCOC(=O)c1sc2nc(C3CC3)cc(-c3ccc(F)cc3)c2c1N | -28% | 18µM* | 15µM* | ? | 1% | i
CCOc1cc(C(=O)Nc2ccccc2O)ccc1OC(F)F | -11% | · | · | · | · | ·
Cc1c(S(=O)(=O)c2ccc(F)cc2)c(N)n(Cc2cccnc2)c1C | -28% | · | · | · | · | ·
Cn1ccnc1C(=O)c1cc(SCC(=O)NCc2ccccc2)nc2ccccc12 | -1% | ? | ? | 15µM* | 3% | ?
O=C(Nc1ccccc1)Nc1cccc(C(F)(F)F)c1 | -5% | 0% | i | 0% | 9% | i
O=C(CC(c1ccc(OCc2ccccc2)cc1)S(=O)(=O)c1ccccc1)c1ccc(F)cc1 (stereo unspecified) | 16% | · | · | · | · | ·
Cc1ccc(S(=O)(=O)N(C)c2ccc(OCC(=O)Nc3nc(-c4ccccc4)cs3)cc2)cc1 | -9% | -4% | i | ? | 1% | i
COc1cccc2cc(-c3cc(=O)oc4ccc(OC(C)=O)cc34)oc12 | 9% | · | · | · | · | ·
